Unmarked numbers belong to inactive results. How the calls were made is not given here.

In the test the target is Pantothenate synthetase (Mycobacterium tuberculosis (strain ATCC 25618 / H37Rv)) (UniProt P9WIL5). Nature of the test: Recombinant Mtb pantothenate synthetase (PanC) inhibitors, coupled enzyme, confirmatory (AID 375).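 Further: 0% = full reaction with vehicle and 100% = no enzyme background.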 The settings on record: coupled enzyme assay; at 10 µM, stronger effect = higher value.
Pantothenate synthetase (Mycobacterium tuberculosis (strain ATCC 25618 / H37Rv)), sequence (P9WIL5 whole entry, looked up): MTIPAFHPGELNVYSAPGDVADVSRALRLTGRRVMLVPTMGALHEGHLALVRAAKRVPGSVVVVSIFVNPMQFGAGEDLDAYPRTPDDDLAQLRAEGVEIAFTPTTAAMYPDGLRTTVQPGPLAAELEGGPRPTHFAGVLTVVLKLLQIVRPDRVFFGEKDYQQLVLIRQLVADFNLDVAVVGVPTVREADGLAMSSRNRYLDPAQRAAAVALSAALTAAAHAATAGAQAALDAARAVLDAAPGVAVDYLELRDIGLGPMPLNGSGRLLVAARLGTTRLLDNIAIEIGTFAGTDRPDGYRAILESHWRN
The term inhibition denotes the share of the control response that was lost under treatment. As to `Cc1ccc(S(=O)(=O)N2CCC(C(=O)N3CCC[C@H]3C(=O)NCc3ccccc3)CC2)cc1`, the inhibition was 0%.

`COc1cccc(C(=O)N2CCCC(c3nc(-c4cccs4)no3)C2)c1` (centres undefined): the inhibition is 0%.

As for `COC(=O)C(O)(CC(=O)c1ccc(OC)cc1)C(F)(F)F` (centres undefined), the inhibition was 0%.

On to `Cc1cc2oc(=O)cc(CN3CCN(Cc4ccc5c(c4)OCO5)CC3)c2cc1C`, for which the inhibition was 0%.

For `O=C(CCn1c(=O)sc2ccccc21)NCc1ccc2c(c1)OCO2`, the inhibition was 0%.

As for `O=S(=O)(NCC(c1cccnc1)N1CCN(c2ccccc2)CC1)c1cc(F)ccc1F` (centres undefined), the inhibition is 0%.

Regarding `O=C(CN1C(=O)COCC1=O)N1CCOCC1`, the inhibition was 0%.

In the case of `O=C(CSc1nnc(-c2ccncc2)o1)Oc1ccccc1`, the inhibition is 0%.

For `O=C(c1cc(S(=O)(=O)N2CCOCC2)ccc1F)N1CCCc2ccccc21`, the inhibition was 1%.

Regarding `CCOC(=O)C1CCCN(c2nc3ccccc3nc2C(C#N)C(=O)NCc2ccccc2)C1` (centres undefined), the inhibition is 0%.

As to `O=C(CSc1nc2cc(Cl)ccc2s1)N1CCN(C(=O)c2ccco2)CC1`, the inhibition was 9%.

As for `O=S(=O)(Nc1ccccn1)c1ccc(Oc2ccccc2)cc1`, the inhibition is 1%.

On to `COc1cc(NC(=O)Cc2cccs2)ccc1-n1cnnn1`, for which the inhibition was 10%.

For the compound `Cc1nnc(SCc2cccc(Oc3ccccc3)c2)n1N`, the inhibition was 0%.

With `CC(C)OC(=O)CSc1nnc(-c2ccc(O)cc2)n1Cc1ccccc1`, the inhibition is 0%.

Regarding `CCC1(CC)C(=O)N(C)C(=O)NC1=NCc1ccccc1`, the inhibition is 0%.

On to `CC(C)CCNC(=O)[C@H](CC(C)C)NC(=O)[C@H]1O[C@@H]1C(=O)O`, for which the inhibition was 0%.

Regarding `Cc1cc(C)nc(NC2=NCC(=O)N2c2ccccc2Br)n1`, the inhibition was 0%.

Consider `Cc1cc(C)nc(NC(=O)c2ccc(OC(C)C)cc2)n1`, for which the inhibition was 0%.

On to `O=C(CCNS(=O)(=O)c1ccc(Cl)cc1)NCc1ccccn1`, for which the inhibition was 0%.

As for `CCCCC(=O)NCCc1cc2ccc(OC)cc2[nH]c1=O`, the inhibition is 0%.

For `Cc1ccc(-c2cc(C(F)F)n3ncc(C(=O)N4CCN(c5ccccn5)CC4)c3n2)cc1`, the inhibition is 6%.

Turning to `O=C(Nc1ccccc1)N1C(=O)C2(OCCO2)c2ccccc21`, the inhibition is 0%.

`O=C(Nc1ccc2c(c1)OCO2)OCc1ccccc1`: the inhibition was 0%.

(Values after PubChem BioAssay.)
